From ChEMBL document CHEMBL2218924, “A broad activity screen in support of a chemogenomic map for kinase signalling research and drug discovery” (Biochem J, 2013)

What was measured:
[1] = molecular target: Protein kinase C eta type (Homo sapiens) (UniProt P24723); conditions: at 1 µM
[2] = molecular target: Protein kinase C eta type (Homo sapiens) (UniProt P24723); conditions: at 10 µM
[3] = molecular target: Protein kinase C theta type (Homo sapiens) (UniProt Q04759); conditions: at 1 µM
[4] = molecular target: Protein kinase C theta type (Homo sapiens) (UniProt Q04759); conditions: at 10 µM
[5] = molecular target: T1, Protein kinase C iota type (Homo sapiens) (UniProt P41743); conditions: at 1 µM
T1 sequence (whole entry): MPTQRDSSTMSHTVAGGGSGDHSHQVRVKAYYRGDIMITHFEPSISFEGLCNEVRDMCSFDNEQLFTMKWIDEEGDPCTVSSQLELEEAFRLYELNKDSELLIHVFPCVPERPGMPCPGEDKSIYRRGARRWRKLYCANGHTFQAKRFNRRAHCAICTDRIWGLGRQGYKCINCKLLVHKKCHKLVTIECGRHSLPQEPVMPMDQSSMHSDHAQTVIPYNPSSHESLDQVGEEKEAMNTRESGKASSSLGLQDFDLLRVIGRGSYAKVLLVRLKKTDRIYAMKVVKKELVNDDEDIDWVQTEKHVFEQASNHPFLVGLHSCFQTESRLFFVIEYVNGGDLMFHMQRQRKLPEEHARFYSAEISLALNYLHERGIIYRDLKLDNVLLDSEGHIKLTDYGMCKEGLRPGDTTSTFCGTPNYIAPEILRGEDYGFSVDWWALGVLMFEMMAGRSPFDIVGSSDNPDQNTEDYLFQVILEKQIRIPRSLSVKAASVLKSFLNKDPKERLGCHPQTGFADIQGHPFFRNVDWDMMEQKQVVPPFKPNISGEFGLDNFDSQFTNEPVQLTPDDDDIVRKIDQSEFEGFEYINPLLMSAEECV

[6] = molecular target: T1, Protein kinase C iota type (Homo sapiens); conditions: at 10 µM
[7] = molecular target: T2, Serine/threonine-protein kinase D1 (Homo sapiens) (UniProt Q15139); conditions: at 1 µM
T2 sequence (whole entry): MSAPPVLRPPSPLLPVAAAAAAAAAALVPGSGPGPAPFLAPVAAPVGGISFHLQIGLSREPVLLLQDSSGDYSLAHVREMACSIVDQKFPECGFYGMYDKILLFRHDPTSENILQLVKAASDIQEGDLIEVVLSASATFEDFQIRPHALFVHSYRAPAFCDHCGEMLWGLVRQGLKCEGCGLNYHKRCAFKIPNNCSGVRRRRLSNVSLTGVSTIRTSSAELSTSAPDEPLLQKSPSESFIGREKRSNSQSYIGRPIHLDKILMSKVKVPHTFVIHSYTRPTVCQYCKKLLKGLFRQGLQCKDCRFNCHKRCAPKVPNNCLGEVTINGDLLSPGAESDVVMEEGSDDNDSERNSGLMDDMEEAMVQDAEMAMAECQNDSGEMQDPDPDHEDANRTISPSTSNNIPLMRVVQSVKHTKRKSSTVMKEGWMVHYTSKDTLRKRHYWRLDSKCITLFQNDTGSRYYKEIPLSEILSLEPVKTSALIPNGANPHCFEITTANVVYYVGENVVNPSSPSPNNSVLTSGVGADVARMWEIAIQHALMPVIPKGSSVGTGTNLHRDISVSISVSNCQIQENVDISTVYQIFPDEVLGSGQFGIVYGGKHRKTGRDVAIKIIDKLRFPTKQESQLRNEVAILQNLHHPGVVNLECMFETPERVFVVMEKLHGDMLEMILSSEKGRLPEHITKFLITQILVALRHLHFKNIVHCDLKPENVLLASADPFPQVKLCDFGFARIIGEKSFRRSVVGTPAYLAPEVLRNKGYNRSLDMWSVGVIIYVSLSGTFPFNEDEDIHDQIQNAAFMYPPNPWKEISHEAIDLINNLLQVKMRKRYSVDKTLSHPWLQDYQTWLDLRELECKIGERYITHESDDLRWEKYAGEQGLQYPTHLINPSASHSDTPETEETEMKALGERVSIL

[8] = molecular target: T2, Serine/threonine-protein kinase D1 (Homo sapiens); conditions: at 10 µM
[9] = molecular target: T3, Serine/threonine-protein kinase D2 (Homo sapiens) (UniProt Q9BZL6); conditions: at 1 µM
T3 sequence (whole entry): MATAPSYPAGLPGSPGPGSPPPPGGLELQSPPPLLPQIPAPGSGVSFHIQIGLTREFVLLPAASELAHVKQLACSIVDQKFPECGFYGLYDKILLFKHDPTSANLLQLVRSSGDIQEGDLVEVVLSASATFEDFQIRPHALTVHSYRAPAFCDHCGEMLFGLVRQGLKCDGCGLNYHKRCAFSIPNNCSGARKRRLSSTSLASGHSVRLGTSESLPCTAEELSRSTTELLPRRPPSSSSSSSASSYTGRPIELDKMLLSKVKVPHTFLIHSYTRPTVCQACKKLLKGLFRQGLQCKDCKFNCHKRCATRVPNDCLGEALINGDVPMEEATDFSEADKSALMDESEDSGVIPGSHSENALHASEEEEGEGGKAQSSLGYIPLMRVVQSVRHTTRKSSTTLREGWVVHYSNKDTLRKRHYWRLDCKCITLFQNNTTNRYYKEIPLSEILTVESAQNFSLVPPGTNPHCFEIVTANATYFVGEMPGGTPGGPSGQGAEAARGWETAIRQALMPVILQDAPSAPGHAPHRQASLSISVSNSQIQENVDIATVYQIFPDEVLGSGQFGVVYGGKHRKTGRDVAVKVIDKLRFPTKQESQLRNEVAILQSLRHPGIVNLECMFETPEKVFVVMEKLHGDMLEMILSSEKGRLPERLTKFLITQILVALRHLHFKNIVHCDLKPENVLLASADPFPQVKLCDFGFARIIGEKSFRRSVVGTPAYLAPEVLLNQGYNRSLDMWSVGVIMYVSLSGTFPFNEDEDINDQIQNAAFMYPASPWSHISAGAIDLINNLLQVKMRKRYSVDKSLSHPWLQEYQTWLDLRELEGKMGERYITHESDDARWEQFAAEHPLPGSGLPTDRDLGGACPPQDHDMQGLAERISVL

[10] = molecular target: T3, Serine/threonine-protein kinase D2 (Homo sapiens); conditions: at 10 µM
[11] = molecular target: T4, cGMP-dependent protein kinase 1 (Homo sapiens) (UniProt Q13976); conditions: at 1 µM
T4 sequence (whole entry): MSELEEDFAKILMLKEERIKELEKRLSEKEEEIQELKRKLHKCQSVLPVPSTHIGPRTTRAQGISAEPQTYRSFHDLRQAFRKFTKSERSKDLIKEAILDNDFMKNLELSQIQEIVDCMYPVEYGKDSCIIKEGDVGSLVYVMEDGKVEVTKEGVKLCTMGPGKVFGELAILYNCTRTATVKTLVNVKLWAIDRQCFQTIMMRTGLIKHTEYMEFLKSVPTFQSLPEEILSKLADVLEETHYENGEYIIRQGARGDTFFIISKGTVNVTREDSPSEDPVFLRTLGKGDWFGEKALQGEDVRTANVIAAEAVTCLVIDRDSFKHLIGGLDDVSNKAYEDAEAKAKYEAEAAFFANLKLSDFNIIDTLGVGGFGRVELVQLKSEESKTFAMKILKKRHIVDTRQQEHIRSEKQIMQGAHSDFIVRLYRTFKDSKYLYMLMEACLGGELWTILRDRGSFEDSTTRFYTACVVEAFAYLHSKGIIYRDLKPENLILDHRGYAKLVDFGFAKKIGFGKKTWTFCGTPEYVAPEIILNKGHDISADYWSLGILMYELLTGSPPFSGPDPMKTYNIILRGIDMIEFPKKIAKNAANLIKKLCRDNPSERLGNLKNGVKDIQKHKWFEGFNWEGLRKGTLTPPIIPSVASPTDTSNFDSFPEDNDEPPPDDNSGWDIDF

[12] = molecular target: T4, cGMP-dependent protein kinase 1 (Homo sapiens); conditions: at 10 µM
[13] = molecular target: T4, cGMP-dependent protein kinase 1 (Homo sapiens); conditions: at 1 µM; remark: listed apart in the source
[14] = molecular target: T4, cGMP-dependent protein kinase 1 (Homo sapiens); conditions: at 10 µM; remark: listed apart in the source
[15] = molecular target: T5, MAP kinase-activated protein kinase 5 (Homo sapiens) (UniProt Q8IW41); conditions: at 1 µM
T5 sequence (whole entry): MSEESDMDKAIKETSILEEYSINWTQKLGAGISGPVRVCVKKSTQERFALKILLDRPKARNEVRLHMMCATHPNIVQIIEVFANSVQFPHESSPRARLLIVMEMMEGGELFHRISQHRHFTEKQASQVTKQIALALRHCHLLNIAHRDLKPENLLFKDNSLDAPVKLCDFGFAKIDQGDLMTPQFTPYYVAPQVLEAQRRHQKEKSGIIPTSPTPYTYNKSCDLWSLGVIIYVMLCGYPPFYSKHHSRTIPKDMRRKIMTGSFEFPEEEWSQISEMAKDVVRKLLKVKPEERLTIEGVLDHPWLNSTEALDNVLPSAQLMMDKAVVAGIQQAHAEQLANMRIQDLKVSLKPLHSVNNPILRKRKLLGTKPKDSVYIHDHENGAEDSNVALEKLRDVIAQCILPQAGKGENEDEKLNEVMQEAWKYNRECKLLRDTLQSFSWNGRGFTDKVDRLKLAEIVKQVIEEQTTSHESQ

[16] = molecular target: T5, MAP kinase-activated protein kinase 5 (Homo sapiens); conditions: at 10 µM
[17] = molecular target: Serine/threonine-protein kinase N2 (Homo sapiens) (UniProt Q16513); conditions: at 1 µM
[18] = molecular target: Serine/threonine-protein kinase N2 (Homo sapiens) (UniProt Q16513); conditions: at 10 µM
[19] = molecular target: Tyrosine-protein kinase FRK (Homo sapiens) (UniProt P42685); conditions: at 1 µM
[20] = molecular target: Tyrosine-protein kinase FRK (Homo sapiens) (UniProt P42685); conditions: at 10 µM

Sequence of Serine/threonine-protein kinase N2 (Homo sapiens) (Q16513 whole entry, looked up): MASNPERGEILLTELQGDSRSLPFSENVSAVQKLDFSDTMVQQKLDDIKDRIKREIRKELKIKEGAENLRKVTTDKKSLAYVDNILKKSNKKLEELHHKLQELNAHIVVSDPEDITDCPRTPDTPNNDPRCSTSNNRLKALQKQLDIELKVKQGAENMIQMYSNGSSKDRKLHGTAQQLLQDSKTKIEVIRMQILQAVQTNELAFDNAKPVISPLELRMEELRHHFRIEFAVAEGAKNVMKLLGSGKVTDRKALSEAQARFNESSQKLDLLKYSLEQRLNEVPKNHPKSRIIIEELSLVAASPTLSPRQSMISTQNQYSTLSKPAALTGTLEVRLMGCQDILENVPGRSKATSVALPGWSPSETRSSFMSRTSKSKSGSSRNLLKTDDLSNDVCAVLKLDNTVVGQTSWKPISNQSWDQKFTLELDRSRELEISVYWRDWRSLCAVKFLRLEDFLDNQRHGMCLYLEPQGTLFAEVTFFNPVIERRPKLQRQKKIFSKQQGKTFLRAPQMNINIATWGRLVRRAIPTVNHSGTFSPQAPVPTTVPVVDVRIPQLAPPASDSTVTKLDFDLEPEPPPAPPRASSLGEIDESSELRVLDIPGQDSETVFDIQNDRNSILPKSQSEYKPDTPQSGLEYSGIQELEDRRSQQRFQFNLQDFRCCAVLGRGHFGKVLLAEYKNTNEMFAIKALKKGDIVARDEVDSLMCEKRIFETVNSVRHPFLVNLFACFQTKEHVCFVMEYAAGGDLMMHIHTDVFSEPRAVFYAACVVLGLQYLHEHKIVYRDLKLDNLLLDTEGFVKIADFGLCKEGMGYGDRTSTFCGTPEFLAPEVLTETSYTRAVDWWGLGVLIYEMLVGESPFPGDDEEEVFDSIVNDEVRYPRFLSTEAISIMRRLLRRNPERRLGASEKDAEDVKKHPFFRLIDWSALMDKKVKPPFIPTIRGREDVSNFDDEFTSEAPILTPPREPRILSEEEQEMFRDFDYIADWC
Sequence of Tyrosine-protein kinase FRK (Homo sapiens) (P42685 whole entry): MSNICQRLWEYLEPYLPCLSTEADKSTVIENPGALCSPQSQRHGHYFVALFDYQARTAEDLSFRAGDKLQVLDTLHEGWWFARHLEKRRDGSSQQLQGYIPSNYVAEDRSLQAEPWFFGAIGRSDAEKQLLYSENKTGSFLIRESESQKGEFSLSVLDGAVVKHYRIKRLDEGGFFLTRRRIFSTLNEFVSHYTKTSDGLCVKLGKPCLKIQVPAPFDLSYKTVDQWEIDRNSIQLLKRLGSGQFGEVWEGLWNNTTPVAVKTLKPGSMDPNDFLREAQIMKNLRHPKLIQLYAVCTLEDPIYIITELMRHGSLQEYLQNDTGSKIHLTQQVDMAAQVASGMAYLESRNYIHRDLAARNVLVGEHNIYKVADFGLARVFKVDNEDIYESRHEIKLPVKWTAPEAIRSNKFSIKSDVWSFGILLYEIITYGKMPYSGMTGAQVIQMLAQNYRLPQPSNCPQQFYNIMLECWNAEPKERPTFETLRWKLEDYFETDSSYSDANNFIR
Sequence of Protein kinase C eta type (Homo sapiens) (P24723 whole entry): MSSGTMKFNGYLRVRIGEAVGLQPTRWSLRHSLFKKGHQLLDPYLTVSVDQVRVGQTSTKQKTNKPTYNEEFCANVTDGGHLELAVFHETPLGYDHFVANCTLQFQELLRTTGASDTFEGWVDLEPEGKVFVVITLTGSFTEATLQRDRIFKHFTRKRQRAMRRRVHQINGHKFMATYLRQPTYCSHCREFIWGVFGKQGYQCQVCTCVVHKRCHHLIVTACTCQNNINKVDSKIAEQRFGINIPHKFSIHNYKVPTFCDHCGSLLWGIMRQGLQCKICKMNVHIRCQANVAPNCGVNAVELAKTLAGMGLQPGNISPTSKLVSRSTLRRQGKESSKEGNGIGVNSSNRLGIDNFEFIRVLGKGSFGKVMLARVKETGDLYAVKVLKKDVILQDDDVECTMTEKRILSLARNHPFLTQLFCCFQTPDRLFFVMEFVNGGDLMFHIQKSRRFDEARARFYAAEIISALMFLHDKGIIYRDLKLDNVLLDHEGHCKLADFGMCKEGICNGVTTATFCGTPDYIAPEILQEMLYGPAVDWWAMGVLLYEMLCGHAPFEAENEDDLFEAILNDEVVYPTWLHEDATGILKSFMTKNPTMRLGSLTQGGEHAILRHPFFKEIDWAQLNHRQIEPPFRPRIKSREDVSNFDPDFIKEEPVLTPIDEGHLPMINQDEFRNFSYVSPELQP
Sequence of Protein kinase C theta type (Homo sapiens) (Q04759 whole entry, looked up): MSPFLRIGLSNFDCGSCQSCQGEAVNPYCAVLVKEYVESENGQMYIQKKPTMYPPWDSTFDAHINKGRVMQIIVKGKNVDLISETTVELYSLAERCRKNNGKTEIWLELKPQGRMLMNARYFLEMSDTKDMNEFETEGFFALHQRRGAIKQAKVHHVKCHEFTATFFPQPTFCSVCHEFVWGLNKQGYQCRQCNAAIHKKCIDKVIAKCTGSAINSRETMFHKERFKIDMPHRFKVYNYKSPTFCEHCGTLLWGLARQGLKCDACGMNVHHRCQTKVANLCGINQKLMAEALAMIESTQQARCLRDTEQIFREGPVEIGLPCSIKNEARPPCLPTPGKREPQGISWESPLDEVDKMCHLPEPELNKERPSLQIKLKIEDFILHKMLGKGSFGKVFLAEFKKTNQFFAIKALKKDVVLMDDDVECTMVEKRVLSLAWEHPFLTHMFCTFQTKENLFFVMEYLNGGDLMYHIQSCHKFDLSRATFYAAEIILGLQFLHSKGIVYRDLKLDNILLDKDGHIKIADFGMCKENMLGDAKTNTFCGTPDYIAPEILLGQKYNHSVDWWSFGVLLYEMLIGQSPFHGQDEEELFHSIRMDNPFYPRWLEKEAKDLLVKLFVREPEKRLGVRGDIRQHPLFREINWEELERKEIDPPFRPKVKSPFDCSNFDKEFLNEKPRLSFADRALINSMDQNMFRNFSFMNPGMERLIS

Structure (SMILES) | residual activity [1] [%] | residual activity [2] [%] | residual activity [3] [%] | residual activity [4] [%] | residual activity [5] | residual activity [6] [%] | residual activity [7] [%] | residual activity [8] [%] | residual activity [9] [%] | residual activity [10] [%] | residual activity [11] [%] | residual activity [12] [%] | residual activity [13] [%] | residual activity [14] [%] | residual activity [15] [%] | residual activity [16] [%] | residual activity [17] [%] | residual activity [18] [%] | residual activity [19] [%] | residual activity [20] [%]
Oc1n[nH]c2nnc(-c3c(-c4ccccc4)nn4ccccc34)cc12 | 78 | 89 | 81 | 75 | 104% (inactive) | 103 | 89 | 71 | 104 | 98 | 99 | 100 | 89 | 78 | 115 | 112 | 86 | 86 | 88 | 92
O=c1cc(-c2cccc3c2Sc2ccccc2S3)oc(N2CCOCC2)c1 | 107 | 101 | 97 | 91 | 117% (inactive) | 102 | 86 | 80 | 106 | 103 | 102 | 105 | 81 | 80 | 99 | 40 | 112 | 97 | 94 | 92
COc1cc2ncnc(Nc3ccc(O)c(Br)c3)c2cc1OC | 94 | 69 | 83 | 81 | 88% (inactive) | 106 | 47 | 16 | 93 | 79 | 94 | 76 | 70 | 47 | 77 | 70 | 87 | 61 | 35 | 5
COc1cc2ncnc(Nc3ccc(NC(=O)c4ccccc4)cc3)c2cc1OC | 137 | 95 |  | 101 | 101% (inactive) | 66 |  | 88 | 100 | 106 | 105 | 99 | 90 |  | 105 | 76 |  |  | 109 | 76
O=C1NC(=O)c2c1c1c3ccccc3[nH]c1c1[nH]c3cc(Br)ccc3c21 | 72 | 89 | 80 | 91 | 102% (inactive) |  | 111 | 72 | 103 | 90 | 99 | 113 | 92 | 83 | 105 | 106 | 87 | 84 | 94 | 90
N#Cc1cnc2cnc(NCc3cccnc3)cc2c1Nc1ccc(F)c(Cl)c1 | 85 | 83 | 4 | 5 |  |  | 80 | 39 | 101 | 91 | 4 | 9 |  |  | 78 | 101 | 4 | 3 | 28 | 22
CO[C@@H]1[C@H](N(C)C(=O)c2ccccc2)C[C@H]2O[C@]1(C)n1c3ccccc3c3c4c(c5c6ccccc6n2c5c31)C(=O)NC4 | 84 | 29 | 15 | 11 | 79% (inactive) | 85 | 85 |  | 101 | 92 | 8 | 4 | 4 | 3 | 102 | 57 | 2 | 1 | 33 | 23
